# Reference: article PMC5540273 (PLoS ONE, 2017)
# Tested on: CDK7
# Conditions: concentration: 1 μM, replicates: in singlicate; n = 1
# 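Note: KINOMEscan kinase panel screen.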
row,SMILES,%Inh
1,Nc1nc(-c2nccs2)c(-c2ccnc3ccccc23)s1 [GW693542],0%
2,CC1=C(C(=O)Nc2cc3cn[nH]c3cc2F)C(c2ccc(C(F)(F)F)cc2)CC(=O)N1 (stereo not drawn) [GSK429286],0%
3,Cc1cccc(-c2nc(Nc3ccc4[nH]ncc4c3)c3ccccc3n2)n1 [GW857175],8%
4,Cc1cc(NCC(c2ccccc2)c2ccccc2)nc(NCc2ccc(C(F)(F)F)cc2)n1 [GW497681],0%
5,COC(=O)c1c(-c2ccccc2)c2cc(OC)ccc2c(=O)n1Cc1ccccc1,15%
6,Cn1ccc2ncnc(Oc3ccc(Nc4nc5ccccc5[nH]4)cc3)c21,0%
7,COc1cc(Nc2nccc(N3CCC(NC(=O)Nc4cc(C)ccc4C)C3)n2)cc(OC)c1OC (stereo not drawn) [GSK1379762],0%
8,O=C(Nc1ccccc1)Nc1cccc(Oc2ccc3nccn3n2)c1,0%
9,Cl.O=C(Nc1cccc(-c2nn3ncccc3c2-c2ccnc(Nc3cccnc3)n2)c1)c1c(F)cccc1F [GSK312879],0%
10,CCn1c(-c2ccccn2)nc2cnccc21 [SB-736398],0%
11,CC(C)(C)c1ccc(C(=O)Nc2cn3cc(Cl)ccc3n2)cc1,0%
12,Cl.NC(=O)c1cccc(Nc2nccc(Nc3ccc(Oc4cccc(Cl)c4)c(Cl)c3)n2)c1 [GW659008],0%
13,Cc1ccccc1-n1cnc2c(N)ncnc21 [SKF-97510],0%
14,COc1ccc2nc(-c3cccc(C)n3)nc(Nc3ccncc3)c2c1 [GSK204919],0%
15,Cc1nnc(-c2ccc3occ(-c4ccc(S(C)=O)cc4)c3c2)[nH]1 (stereo not drawn),0%
16,Cc1cccc(-c2cc(Nc3ccncc3)c3ccccc3n2)n1 [GSK223675],0%
17,Cc1csc(-c2nc(Nc3ccncc3)c3ccccc3n2)n1 [GW869640],31%

row,SMILES,%Inh
1,Cn1ccc2ncnc(Oc3cccc(C(=O)Nc4ccccc4)c3)c21,4%
2,O=C(Nc1n[nH]c2cc(-c3cccc(F)c3F)ccc12)C1CC1 [SB-733894],17%
3,Cc1cc(-c2ccc3c(c2)CC[C@@H](N[C@@H](C)c2ccccc2)C3)cnc1N.Cl [GW412617],0%
4,Cc1ccc(NC(=O)Nc2cccc(Cl)c2)cc1-c1ccc(C(=O)Nc2ccncc2)cc1 [GSK1398468],0%
5,CN(C)CCN(C)C(=O)c1cc(-c2ccncc2)c(-c2ccc(Cl)c(O)c2)o1.Cl.Cl [SB-710397],0%
6,O=C(Nc1n[nH]c2nc(-c3nccs3)c(Br)cc12)C1CC1 [SB-742251],12%
7,Cc1cccc(-c2nc(C)cc(Nc3ccncc3)n2)n1 [GSK257997],0%
8,Cc1cccc(-c2nc(Nc3cccc(C(N)=O)c3)c3ccccc3n2)n1 [GW876019],8%
9,COc1cc2ncnc(Nc3ccc4nc(-c5ccccc5)[nH]c4c3)c2cc1OC.Cl [GW282450],0%
10,CN1C(=O)C(Nc2ccc(Cl)c(C(=O)O)c2)=C(c2ccc(Cl)cc2)C1=O [SB-404290],0%
11,Cc1cccc(-c2nc(Nc3ccncc3)c3ccccc3n2)n1 [GW855857],0%
12,CCn1c(-c2cccnc2O)nc2cnccc21 [SB-736715],0%
13,COc1ccccc1-c1ccc2c(NC(=O)C3CC3)n[nH]c2n1 [SB-711239],0%
14,CS(=O)(=O)c1ccc(-c2nc3n(c2-c2ccncc2)CCC3)cc1 [SKF-105942],0%
15,CC(C)(C)c1ccc(C(=O)Nc2cn3cc(-c4cccnc4)ccc3n2)cc1,35%
16,Cc1c(Cn2ccn3c(=O)cc(N4CCOCC4)nc23)cccc1C(F)(F)F [GSK2289044],0%
17,O=C(O)COc1ncnc2cc(-c3ccc4[nH]ncc4c3)sc12,30%

# Tested on: CDK8
# Conditions: concentration: 1 μM, replicates: in singlicate; n = 1
row,SMILES,%Inh
1,Nc1nc(-c2nccs2)c(-c2ccnc3ccccc23)s1 [GW693542],14%
2,CC1=C(C(=O)Nc2cc3cn[nH]c3cc2F)C(c2ccc(C(F)(F)F)cc2)CC(=O)N1 (stereo not drawn) [GSK429286],18%
3,Cc1cccc(-c2nc(Nc3ccc4[nH]ncc4c3)c3ccccc3n2)n1 [GW857175],0%
4,Cc1cc(NCC(c2ccccc2)c2ccccc2)nc(NCc2ccc(C(F)(F)F)cc2)n1 [GW497681],28%
5,CSc1nn2c(=O)cc(N3CCOCC3)nc2n1Cc1cccc(C(F)(F)F)c1C [GSK2363608],0%
6,COC(=O)c1c(-c2ccccc2)c2cc(OC)ccc2c(=O)n1Cc1ccccc1,7%
7,Cn1ccc2ncnc(Oc3ccc(Nc4nc5ccccc5[nH]4)cc3)c21,6%
8,COc1cc(Nc2nccc(N3CCC(NC(=O)Nc4cc(C)ccc4C)C3)n2)cc(OC)c1OC (stereo not drawn) [GSK1379762],20%
9,O=C(Nc1ccccc1)Nc1cccc(Oc2ccc3nccn3n2)c1,76%
10,Cl.O=C(Nc1cccc(-c2nn3ncccc3c2-c2ccnc(Nc3cccnc3)n2)c1)c1c(F)cccc1F [GSK312879],0%
11,CCn1c(-c2ccccn2)nc2cnccc21 [SB-736398],39%
12,CC(C)(C)c1ccc(C(=O)Nc2cn3cc(Cl)ccc3n2)cc1,7%
13,Cl.NC(=O)c1cccc(Nc2nccc(Nc3ccc(Oc4cccc(Cl)c4)c(Cl)c3)n2)c1 [GW659008],28%
14,Cc1ccccc1-n1cnc2c(N)ncnc21 [SKF-97510],0%
15,COc1ccc2nc(-c3cccc(C)n3)nc(Nc3ccncc3)c2c1 [GSK204919],7%
16,Cc1nnc(-c2ccc3occ(-c4ccc(S(C)=O)cc4)c3c2)[nH]1 (stereo not drawn),0%
17,Cc1cccc(-c2cc(Nc3ccncc3)c3ccccc3n2)n1 [GSK223675],0%
18,Cc1csc(-c2nc(Nc3ccncc3)c3ccccc3n2)n1 [GW869640],0%

row,SMILES,%Inh
1,Cn1ccc2ncnc(Oc3cccc(C(=O)Nc4ccccc4)c3)c21,22%
2,O=C(Nc1n[nH]c2cc(-c3cccc(F)c3F)ccc12)C1CC1 [SB-733894],89%
3,Cc1cc(-c2ccc3c(c2)CC[C@@H](N[C@@H](C)c2ccccc2)C3)cnc1N.Cl [GW412617],14%
4,Cc1ccc(NC(=O)Nc2cccc(Cl)c2)cc1-c1ccc(C(=O)Nc2ccncc2)cc1 [GSK1398468],0%
5,CN(C)CCN(C)C(=O)c1cc(-c2ccncc2)c(-c2ccc(Cl)c(O)c2)o1.Cl.Cl [SB-710397],37%
6,O=C(Nc1n[nH]c2nc(-c3nccs3)c(Br)cc12)C1CC1 [SB-742251],25%
7,Cc1cccc(-c2nc(C)cc(Nc3ccncc3)n2)n1 [GSK257997],0%
8,Cc1cccc(-c2nc(Nc3cccc(C(N)=O)c3)c3ccccc3n2)n1 [GW876019],36%
9,COc1cc2ncnc(Nc3ccc4nc(-c5ccccc5)[nH]c4c3)c2cc1OC.Cl [GW282450],0%
10,CN1C(=O)C(Nc2ccc(Cl)c(C(=O)O)c2)=C(c2ccc(Cl)cc2)C1=O [SB-404290],0%
11,Cc1cccc(-c2nc(Nc3ccncc3)c3ccccc3n2)n1 [GW855857],65%
12,CCn1c(-c2cccnc2O)nc2cnccc21 [SB-736715],33%
13,COc1ccccc1-c1ccc2c(NC(=O)C3CC3)n[nH]c2n1 [SB-711239],44%
14,CS(=O)(=O)c1ccc(-c2nc3n(c2-c2ccncc2)CCC3)cc1 [SKF-105942],0%
15,CC(C)(C)c1ccc(C(=O)Nc2cn3cc(-c4cccnc4)ccc3n2)cc1,6%
16,Cc1c(Cn2ccn3c(=O)cc(N4CCOCC4)nc23)cccc1C(F)(F)F [GSK2289044],0%
17,O=C(O)COc1ncnc2cc(-c3ccc4[nH]ncc4c3)sc12,4%
